Rows were chosen to be rich in hits. Some 5% of all compounds tested hit in one or more screens of this group.
SENP8 block-1: human SENP8 protease inhibitors, primary screen, biochemical, fluorescence, Nedd8 protein substrate, uHTS; 360,000 compounds, 0.64% hits; inhibition, % at 20 µM; Sentrin-specific protease 8 (Homo sapiens), Q96LD8; recombinant SENP8; AID 602440, 2012; in the data active = inhibition mostly above about 40%, no sharp cut-off; inactive = mostly below about 27%
Target sequence (Q96LD8 whole entry, looked up): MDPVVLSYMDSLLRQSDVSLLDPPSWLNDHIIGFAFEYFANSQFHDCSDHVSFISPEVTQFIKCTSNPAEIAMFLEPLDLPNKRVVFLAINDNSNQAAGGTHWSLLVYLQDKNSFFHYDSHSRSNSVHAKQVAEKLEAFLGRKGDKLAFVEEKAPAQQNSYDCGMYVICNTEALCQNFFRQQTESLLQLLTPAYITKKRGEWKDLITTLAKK
SENP8 block-2: SENP8 protease inhibitors, primary screen, biochemical, luminescence; 330,000 compounds, 1.2% hits; AID 2540, 2010; purified SENP8, Z-RLRGG-aminoluciferin cleavage; inhibition, % at 10 µM; in the data active = inhibition above about 50%
SENP7 block: SENP7 protease inhibitors, primary screen, biochemical, luminescence, uHTS. recombinant SENP7, Z-RLRGG-aminoluciferin luminescence, 40 min. inhibition, % at 5 µM. 330,000 compounds, 1.5% hits. AID 434973, 2010;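 active = inhibition above about 50% at the single test dose, limit read from the data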;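 note: plate controls were DMSO with enzyme for no effect and no enzyme buffer wells for full effect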
SENP6 block: SENP6 protease inhibitors, primary screen, biochemical, luminescence, uHTS | Sentrin-specific protease 6 (Homo sapiens), Q9GZR1 | Recombinant SENP6 catalytic domain, aminoluciferin luminescence | inhibition, % at 10 µM | 330,000 compounds, 1.8% hits;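 active = inhibition above about 50% at the single tested dose, limit read from the data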;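 note: plate controls were DMSO wells with enzyme for no effect and DMSO wells lacking enzyme for full effect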
AHR act: AHR activators, primary screen, cell-based, luminescence, luciferase reporter, human; AHR-responsive luciferase reporter cells; activation, % at 5 µM; 320,000 compounds, 2.5% hits; AID 2796, 2010; in the data active = activation above about 47%;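 note: 0% = vehicle wells and 100% = reference agonist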
EBI2 antag: EBI2 receptor antagonists, beta-arrestin recruitment, primary screen, cell-based, luminescence, 7a,25-OHC stimulation, uHTS | inhibition, % at 5 µM | 360,000 compounds, 0.81% hits | G-protein coupled receptor 183 (Homo sapiens), P32249 | 7a,25-OHC stimulated; in the data active = inhibition above about 38%;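 note: enzyme fragment complementation signal reports receptor beta-arrestin coupling in cells; 0% = agonist plus DMSO wells and 100% = wells without agonist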
AHR act confirm: AHR activators, confirmation, cell-based, luminescence, luciferase reporter, human. shares compounds with AHR act. human cells, AHR-responsive luciferase reporter. activation, % at 9 µM. 2,300 compounds, 87% hits; in the data active = activation above about 49%;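 note: HepG2 hepatoma cells carrying a DRE-driven firefly luciferase reporter; 0% = vehicle wells and 100% = reference agonist wells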
PXR act counter: human PXR activators, counter-screen for AHR activator project, cell-based, luciferase luminescence; 2,300 compounds, 88% hits; shares compounds with AHR act; activation, % at 11.6 µM; cell-based PXR reporter; in the data active = activation above about 11%;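 note: human hepatoma DPX-2 cells expressing full-length human PXR; 0% = DMSO and 100% = reference agonist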
An asterisk follows results filed as active; x = no result given.

SMILES	SENP8 block-1	SENP8 block-2	SENP7 block	SENP6 block	AHR act	EBI2 antag	AHR act confirm	PXR act counter
COc1cc(-c2ccc(NC(C)=O)c(OC)c2)ccc1NC(C)=O	17	0	2	4	6	-3	x	x
CCOc1ccc(-c2cc(C(=O)Nc3ccc(C)c(NS(C)(=O)=O)c3)[nH]n2)c(C)c1	-1	x	x	x	x	-6	x	x
NC(=Nc1ccccc1)NC(=O)c1nc(Cl)c(N)nc1N	-384	0	0	9	86*	-9	30	35*
O=C(CS(=O)(=O)c1ccccc1)NCc1ccccc1	5	4	-4	4	-1	0	x	x
C[C@@H]1CN([C@H](C)CO)C(=O)CCCn2cc(nn2)CO[C@H]1CN(C)C(=O)Nc1cccc(F)c1	10	x	x	x	x	-3	x	x
COC(=O)c1ccccc1SC(CC(=O)c1ccccc1)c1ccc(F)cc1 (stereo unspecified)	9	0	2	-15	-9	8	x	x
CCN(CC)C(=S)Oc1ccc(Cl)cc1Cl	26	0	-9	2	2	14	x	x
CNc1oc(/C=C/c2ccccc2)nc1C#N	-392	16	29	38	136*	5	112*	18*
Cc1c(C(=O)Nc2nnc(C3CC3)s2)oc2ccccc12	-110	4	9	25	111*	-19	136*	55*
COc1c2ccoc2c(OC[C@@H](O)C(C)(C)OC)c2oc(=O)ccc12	-381	-5	9	-16	102*	9	69*	80*
O=C(N/N=C/c1ccc(F)cc1)c1ccc(OCc2ccccc2)cc1	10	0	0	-3	-1	4	x	x
O=C(Nc1ccc(F)cc1)c1ccc2nc[nH]c2c1	14	3	11	16	147*	-17	136*	14*
CC(=O)c1c(C)[nH]c(C(=O)Nc2cc(C)ccc2C)c1C	0	7	-3	-1	118*	-9	93*	38*
CCOc1ccc(N2CC(C(=O)Nc3cccc(S(=O)(=O)N4CCCCC4)c3)CC2=O)cc1 (stereo unspecified)	6	1	6	-3	1	39	x	x
COc1ccccc1NC(=O)c1ccc2c(c1)nnn2C	16	-11	10	6	95*	-14	74*	x
CCn1c(=O)c(C(=O)Nc2ncccc2C)c(O)c2ccccc21	-17	-3	1	11	111*	-12	96*	26*
COc1ccc(C(=O)/C=C(/C)N(C)C)cc1	17	-5	2	-12	-4	2	x	x
Nc1ccccc1C#Cc1ccc2[nH]ccc2c1	-498	13	0	21	94*	-12	120*	24*
Cc1cc(C)nc(/N=C(\N)Nc2ccc(C)c([N+](=O)[O-])c2)n1	17	-5	0	-11	122*	0	84*	68*
Cc1cc(C)c(C)c(OCCn2ccnc2)c1	16	0	2	11	90*	7	54*	14*
CC(C)Oc1ccc(OCCSc2nc3ccccc3n2CC(=O)O)cc1	0	-1	4	15	4	-1	x	x
CCc1nc2c(OCC(=O)c3ccc(F)cc3)cccn2c1N(C)C(=O)c1ccc(OC)cc1	10	x	x	x	x	-2	x	x
N/C(=N\OC(=O)c1ccc(Cl)cc1[N+](=O)[O-])c1cccnc1	5	-10	8	-6	90*	-8	91*	15*
O=C(N/N=C/c1sc(N2CCOCC2)nc1-c1ccccc1)c1ccc(O)cc1	-345	5	-1	14	95*	-22	49*	11*
CCc1ccc(OCc2cnc(Cl)s2)cc1	8	-20	-8	-20	-1	2	x	x
Cc1ccc(-c2noc(COc3ccccc3C)n2)cc1	3	0	28	-32	0	6	x	x
